Experimental findings from article PMC8384837, “Expanding the binding specificity for RNA recognition by a PUF domain” are described below.

Holding throughout (test): yeast three-hybrid, YBZ-1, SC-Leu-His + 0.5 mM 3-AT, 4 days
What all share (settings): tags: N-Gal4 AD-HA kept; label: inside an RPR1-promoter hybrid RNA with tandem MS2 sites; ssRNA

Assay [1] deals with PUM1 PUF domain R3-RGG (Homo sapiens, UniProt Q14671 828-1176, C935R;R936G;Q939G). Put shortly:
(§1)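 A centromeric plasmid in strain YBZ-1 co-expressed Pumilio-1 PUF domain libraries, randomized at the three base-contacting residues of each repeat, with matching RNA elements; the strain carries a LexA–MS2 coat fusion and a HIS3 reporter. After four days on SC-Leu (input) or SC-Leu-His + 0.5 mM 3-AT (selection), the repeat regions were PCR-amplified and Illumina-sequenced. The interaction score is the log change in variant frequency from input to selection, using log2 and a pseudocount of 1 where absent.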

For assay [2], the target named is T1, PUM1 PUF domain R6-GLR (Homo sapiens, UniProt Q14671 828-1176, N1043G;Y1044L;Q1047R).
T1 sequence: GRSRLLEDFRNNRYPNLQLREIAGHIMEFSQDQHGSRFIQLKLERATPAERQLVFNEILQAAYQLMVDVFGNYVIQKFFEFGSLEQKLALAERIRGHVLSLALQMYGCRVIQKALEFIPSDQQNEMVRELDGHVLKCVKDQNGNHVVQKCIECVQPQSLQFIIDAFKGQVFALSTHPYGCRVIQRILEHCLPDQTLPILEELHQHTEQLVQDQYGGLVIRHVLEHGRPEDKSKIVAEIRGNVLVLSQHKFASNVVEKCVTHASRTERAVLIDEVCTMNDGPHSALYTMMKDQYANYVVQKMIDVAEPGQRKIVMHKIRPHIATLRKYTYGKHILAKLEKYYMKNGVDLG
Put shortly:
as §1

The target in assay [3] is PUM1 PUF domain R1-KRR (Homo sapiens, UniProt Q14671 828-1176, S863K;Q867R). In a few lines:
as §1

Assay [4] concerns the target PUM1 PUF domain R1-KLV (Homo sapiens, UniProt Q14671 828-1176, S863K;R864L;Q867V). In a few lines:
as §1

The target of assay [5] is PUM1 PUF domain R4-WSY (Homo sapiens, UniProt Q14671 828-1176, N971W;H972S;Q975Y). Put shortly:
as §1

In assay [6] the target is PUM1 PUF domain R4-DWC (Homo sapiens, UniProt Q14671 828-1176, N971D;H972W;Q975C). Put shortly: as §1
Assay [7] has as its target PUM1 PUF domain R7-LFG (Homo sapiens, UniProt Q14671 828-1176, S1079L;N1080F;E1083G). Put shortly:
as §1

The target in assay [8] is T2, PUM1 PUF domain R6-TFE (Homo sapiens, UniProt Q14671 828-1176, N1043T;Y1044F;Q1047E).
T2 sequence: T1 sequence with G216T, L217F, R220E
In a few lines:
as §1

The target of assay [9] is T3, PUM1 PUF domain R6-CWS (Homo sapiens, UniProt Q14671 828-1176, N1043C;Y1044W;Q1047S).
T3 sequence: T1 sequence with G216C, L217W, R220S
Put shortly: as §1

In assay [10] the target is T4, PUM1 PUF domain R6-VFY (Homo sapiens, UniProt Q14671 828-1176, N1043V;Y1044F;Q1047Y).
T4 sequence: T1 sequence with G216V, L217F, R220Y
Put shortly: as §1

Where a chain is given by its changes, count along the chain named.

Turning to “GGCUAGAACUAGUGGAUCCCCCGGCGCCCGGCGGCUCGAGCCCGGGUAAGUGUAAUUAGUCUGCAUGCCGCCGGGCGCCAUGCCUGCAGGUCGACUCUAGAAAACAUG”, the binding signal in assay [1] was 2.13 log2 enrichment (interaction score).

Consider “GGCUAGAACUAGUGGAUCCCCCGGCGCCCGGCGGCUCGAGCCCGGGUAAGUGCAAAUAGUCUGCAUGCCGCCGGGCGCCAUGCCUGCAGGUCGACUCUAGAAAACAUG”, for which the binding signal in assay [2] was 3.46 log2 enrichment (interaction score).

As for “GGCUAGAACUAGUGGAUCCCCCGGCGCCCGGCGGCUCGAGCCCGGGUAAGUGUAAAUUGUCUGCAUGCCGCCGGGCGCCAUGCCUGCAGGUCGACUCUAGAAAACAUG”, the binding signal was 5.9 log2 enrichment (interaction score) in assay [3] and 4.79 log2 enrichment (interaction score) in assay [4].

As to “GGCUAGAACUAGUGGAUCCCCCGGCGCCCGGCGGCUCGAGCCCGGGUAAGUGUAAAUGGUCUGCAUGCCGCCGGGCGCCAUGCCUGCAGGUCGACUCUAGAAAACAUG”, the binding signal in assay [4] was 3.18 log2 enrichment (interaction score).

As for “GGCUAGAACUAGUGGAUCCCCCGGCGCCCGGCGGCUCGAGCCCGGGUAAGUGUAUAUAGUCUGCAUGCCGCCGGGCGCCAUGCCUGCAGGUCGACUCUAGAAAACAUG”, the binding signal in [5] is 3.41 log2 enrichment (interaction score); in [6], 2.64 log2 enrichment (interaction score).

For the sequence “GGCUAGAACUAGUGGAUCCCCCGGCGCCCGGCGGCUCGAGCCCGGGUAAGUUUAAAUAGUCUGCAUGCCGCCGGGCGCCAUGCCUGCAGGUCGACUCUAGAAAACAUG”, the binding signal in assay [7] was 4.82 log2 enrichment (interaction score).

Regarding “GGCUAGAACUAGUGGAUCCCCCGGCGCCCGGCGGCUCGAGCCCGGGUAAGUGUAAAUCGUCUGCAUGCCGCCGGGCGCCAUGCCUGCAGGUCGACUCUAGAAAACAUG”, the binding signal in assay [3] is 5.65 log2 enrichment (interaction score); in assay [4], 3.95 log2 enrichment (interaction score).

With “GGCUAGAACUAGUGGAUCCCCCGGCGCCCGGCGGCUCGAGCCCGGGUAAGUGGAAAUAGUCUGCAUGCCGCCGGGCGCCAUGCCUGCAGGUCGACUCUAGAAAACAUG”, the binding signal in assay [8] was 3.07 log2 enrichment (interaction score).

Consider “GGCUAGAACUAGUGGAUCCCCCGGCGCCCGGCGGCUCGAGCCCGGGUAAGUGAAAAUAGUCUGCAUGCCGCCGGGCGCCAUGCCUGCAGGUCGACUCUAGAAAACAUG”, for which the binding signal in assay [9] was 5.26 log2 enrichment (interaction score); in [10] it was 6.28 log2 enrichment (interaction score).
